# Measured values taken from PubChem BioAssay (EPA / NIEHS).
# Inconclusive results are not listed. Activity calls are given as the source filed them. Rule for the calls: active = hit-call score of the fitted dose curve at least 0.9, where 1 is the maximum; inconclusive = response in the unintended direction; inactive = score below 0.9.
# Columns and labels:
# NCBI gene 24521 = test: NVS_IC_rKATPCh: NovaScreen (NVS) Ion Channel Assay for rat Potassium Channel, ATP-Sensitive (KATPCh) (AID 2283319)
# Method in brief: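 Rat cortical membranes; radioligand binding at ATP-sensitive K channel site, filter-based scintillation counting 2 h after dosing. Single-point duplicate screen at 25 uM, hits rerun in concentration-response up to 50 uM; loss of signal versus DMSO.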
# [1] = molecular target: rat Glutamate Metabotropic Receptor 5 (MGluR5), Grm5 (gene 24418) (UniProt P31424); test: NVS_GPCR_rmMGluR5: NovaScreen (NVS) G Protein-Coupled Receptor Assay for rat Glutamate Metabotropic Receptor 5 (MGluR5) (AID 2283307)
# Method in brief: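 Rat whole-brain membrane preparation; filter-based radioligand binding read by scintillation counting, 1.5 h after dosing. Single-point screen at 25 uM in duplicate; hits over threshold (e.g. 30% inhibition) retested in concentration-response up to 50 uM; loss of signal vs DMSO.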
# [2] = molecular target: rat Neurokinin-1 Receptor (NK1), Tacr1 (gene 24807) (UniProt P14600); test: NVS_GPCR_rNK1: NovaScreen (NVS) G Protein-Coupled Receptor Assay for rat Neurokinin-1 Receptor (NK1) (AID 2283309)
# Method in brief: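 Rat submaxillary gland membranes; radioligand displacement read by filter-based scintillation counting after 1 h. Primary screen in duplicate at 25 uM; actives retested in concentration series; loss of binding fitted versus DMSO.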
# [3] = molecular target: rat Neurokinin-3 Receptor (NK3), Tacr3 (gene 24808) (UniProt P16177); test: NVS_GPCR_rNK3: NovaScreen (NVS) G Protein-Coupled Receptor Assay for rat Neurokinin-3 Receptor (NK3) (AID 2283310)
# Method in brief: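 Rat cortical membranes; radioligand binding with filtration and scintillation counting, 2 h after dosing. Primary screen in duplicate at 25 uM, then concentration-response up to 50 uM; loss of binding signal relative to DMSO.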
# [4] = molecular target: rat Adrenergic Receptor, Beta (Adrb), Non-selective Binding, Adrb1 (gene 24925) (UniProt P18090); test: NVS_GPCR_rAdrb_NonSelective: NovaScreen (NVS) G Protein-Coupled Receptor Assay for rat Adrenergic Receptor, Beta (Adrb), Non-selective Binding (AID 2283298)
# Method in brief: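 Non-selective beta-adrenergic radioligand binding in rat cortical membranes, 1 h incubation, filter-based scintillation read-out. Primary screen 25 uM in duplicate; hits retested in concentration-response up to 50 uM, DMSO baseline.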
# [5] = molecular target: rat Histamine Receptor (H3), Hrh3 (gene 85268) (UniProt Q9QYN8); test: NVS_GPCR_rH3: NovaScreen (NVS) G Protein-Coupled Receptor Assay for rat Histamine Receptor (H3) (AID 2283303)
# Method in brief: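 Rat forebrain membranes incubated 1 h with compound; radioligand displacement measured by filter-based scintillation counting. Single-concentration duplicates at 25 µM, then concentration-response up to 50 µM, relative to DMSO.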
# Adra2b (gene 24174) = Adra2b (gene 24174) (UniProt P19328); test: NVS_GPCR_rmAdra2B: NovaScreen (NVS) G Protein-Coupled Receptor Assay for hybird cells Adrenergic, Alpha 2B Receptor (Adra2B) (AID 2283306)
# Method in brief: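 Radioligand filter-binding assay on membrane proteins from neuroglioma/blastoma hybrid cells (rodent), 1 h after dosing; scintillation counting, loss of signal vs DMSO. Primary screen in duplicate at 25 uM, actives then run in concentration series.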
# [6] = molecular target: human Neonicotinoid receptor (NNR), CHRNA2 (gene 1135) (UniProt Q15822); test: NVS_LGIC_hNNR_NBungSens: NovaScreen (NVS) Ligand-Gated Ion Channel Assay for human Neonicotinoid receptor (NNR) (AID 2283313)
# Method in brief: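 Radioligand displacement on human neuroblastoma membranes, 2 h, filter-based scintillation counting. Primary screen in duplicate at 25 uM; chemicals passing threshold (e.g. 30% inhibition) run singleton concentration-response to 50 uM; loss of binding fitted versus DMSO.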
# [7] = molecular target: Voltage-dependent N-type calcium channel subunit alpha-1B (Rattus norvegicus) (UniProt Q02294); test: NVS_IC_rCaChN: NovaScreen (NVS) Ion Channel Assay for rat Calcium Channel, Type N (CaChN) (AID 2283317)
# [8] = molecular target: rat Gamma-Aminobutyric Acid Type B Receptor (GABBR), Gabbr1 (gene 81657) (UniProt Q9Z0U4); test: NVS_GPCR_rGABBR: NovaScreen (NVS) G Protein-Coupled Receptor Assay for rat Gamma-Aminobutyric Acid Type B Receptor (GABBR) (AID 2283301)
# Method in brief: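 Radioligand displacement on rat cortical membranes, 1 h, filter-based scintillation counting. Primary screen at 25 uM in duplicate; compounds passing threshold re-tested in concentration-response up to 50 uM; loss of binding fitted against DMSO.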
# [9] = molecular target: rat Somatostatin Receptor (SST), Sstr1 (gene 25033) (UniProt P28646); test: NVS_GPCR_rSST: NovaScreen (NVS) G Protein-Coupled Receptor Assay for rat Somatostatin Receptor (SST) (AID 2283314)
# Method in brief: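 Rat forebrain membranes; radioligand displacement read by filter-based scintillation counting 1 h after dosing. Primary screen in duplicate at 25 uM. Actives (e.g., 30% inhibition) were rerun as concentration-response to 50 uM max and fitted against DMSO.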
# [10] = molecular target: Metabotropic glutamate receptor 1 (Rattus norvegicus) (UniProt P23385); test: NVS_GPCR_rmMGluR1: NovaScreen (NVS) G Protein-Coupled Receptor Assay for rat Glutamate Metabotropic Receptor 1 (MGluR1) (AID 2283305)
# Method in brief: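 Rat cerebellum membrane preparation, radioligand displacement binding read by filter-based scintillation counting 1 hour after dosing. Initial duplicate single-point screen at 25 uM, then concentration-response up to 50 uM; loss of signal versus DMSO baseline scored.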
# [11] = molecular target: rat Opioid Receptor, Non-selective Sodium (Na+) Binding, Oprm1 (gene 25601) (UniProt P33535); test: NVS_GPCR_rOpiate_NonSelectiveNa: NovaScreen (NVS) G Protein-Coupled Receptor Assay for rat Opioid Receptor, Non-selective Sodium (Na+) Binding (AID 2283311)
# Method in brief: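 Rat forebrain membranes, radioligand displacement with filter scintillation counting, 1.5 h incubation. Screened in duplicate at 25 µM; hits then run in concentration-response up to 50 µM; loss of binding fitted versus DMSO.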
# [12] = NVS_IC_rCaDHPRCh_L: NovaScreen (NVS) Ion Channel Assay for rat Calcium Channel, Type L, Dihydropyridine Site (CaDHPRCh_L) (AID 2283320)
# Method in brief: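 Radioligand binding to dihydropyridine site on rat cortical membranes, filter-based scintillation counting, 1 h after dosing. Screened in duplicate at 25 uM; actives rerun in concentration-response up to 50 uM. Loss of signal versus DMSO baseline.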
# [13] = molecular target: rat Opioid Receptor, Non-selective Binding, Oprm1 (gene 25601) (UniProt P33535); test: NVS_GPCR_rOpiate_NonSelective: NovaScreen (NVS) G Protein-Coupled Receptor Assay for rat Opioid Receptor, Non-selective Binding (AID 2283318)
# Method in brief: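 Rat forebrain membranes, cell-free radioligand binding with filter-based scintillation counting, read 1.5 h after dosing. Primary screen in duplicate at 25 uM; actives retested in concentration series. Loss of signal versus DMSO baseline scored.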
# [14] = tested on: rat Adrenergic, Alpha 1B Receptor (Adra1B), gene 24173; test: NVS_GPCR_rAdra1B: NovaScreen (NVS) G Protein-Coupled Receptor Assay for rat Adrenergic, Alpha 1B Receptor (Adra1B) (AID 2283297)
# Method in brief: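 Rat liver membranes, radioligand displacement with filter-based scintillation detection, 1 h incubation. Primary screen in duplicate at 25 uM; actives retested in concentration series; activity relative to DMSO.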
# [15] = molecular target: rat Adrenergic Receptor, Alpha 2 (Adra2), Non-selective Binding, Adra2a (gene 25083) (UniProt P22909); test: NVS_GPCR_rAdra2_NonSelective: NovaScreen (NVS) G Protein-Coupled Receptor Assay for rat Adrenergic Receptor, Alpha 2 (Adra2), Non-selective Binding (AID 2283299)
# Method in brief: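 Rat cortical membranes, radioligand competitive displacement read by filter-based scintillation counting 1.25 hours after dosing. Primary screen in duplicate at 25 uM; actives followed up in concentration series.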
# [16] = molecular target: rat Corticotropin Releasing Factor Receptor (CRF), Crhr1 (gene 58959) (UniProt P35353); test: NVS_GPCR_rCRF: NovaScreen (NVS) G Protein-Coupled Receptor Assay for rat Corticotropin Releasing Factor Receptor (CRF) (AID 2283300)
# Method in brief: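 Rat cortical membranes used as receptor source in a radioligand competitive displacement binding assay; scintillation read 2 h after dosing. Primary screen run in duplicate at 25 uM; loss of signal versus DMSO baseline indicates binding.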
# Sequence of rat Histamine Receptor (H3), Hrh3 (gene 85268) (Q9QYN8 whole entry, looked up): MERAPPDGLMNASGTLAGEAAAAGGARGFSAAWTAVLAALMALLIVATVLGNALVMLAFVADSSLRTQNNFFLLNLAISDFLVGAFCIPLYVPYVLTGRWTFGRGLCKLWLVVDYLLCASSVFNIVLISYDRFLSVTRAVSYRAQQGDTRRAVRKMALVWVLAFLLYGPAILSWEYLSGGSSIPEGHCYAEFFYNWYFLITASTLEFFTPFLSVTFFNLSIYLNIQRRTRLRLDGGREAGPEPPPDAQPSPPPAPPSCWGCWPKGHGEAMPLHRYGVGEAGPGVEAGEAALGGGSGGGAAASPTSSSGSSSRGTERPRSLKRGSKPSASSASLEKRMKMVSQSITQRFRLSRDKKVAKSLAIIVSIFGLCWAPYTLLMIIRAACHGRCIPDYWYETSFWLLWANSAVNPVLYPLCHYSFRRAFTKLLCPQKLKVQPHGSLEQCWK
# Sequence of Adra2b (gene 24174) (P19328 whole entry, looked up): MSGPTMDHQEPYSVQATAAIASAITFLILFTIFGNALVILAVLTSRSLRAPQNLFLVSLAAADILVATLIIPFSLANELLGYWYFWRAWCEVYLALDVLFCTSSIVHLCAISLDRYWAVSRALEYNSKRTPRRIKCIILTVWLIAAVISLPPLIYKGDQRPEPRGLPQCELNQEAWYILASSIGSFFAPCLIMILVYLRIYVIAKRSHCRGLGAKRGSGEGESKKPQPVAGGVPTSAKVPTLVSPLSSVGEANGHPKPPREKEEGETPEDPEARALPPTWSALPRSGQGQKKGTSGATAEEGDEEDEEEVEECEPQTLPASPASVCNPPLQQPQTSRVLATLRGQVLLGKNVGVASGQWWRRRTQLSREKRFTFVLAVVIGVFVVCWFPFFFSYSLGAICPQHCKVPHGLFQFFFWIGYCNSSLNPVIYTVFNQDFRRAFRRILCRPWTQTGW
# Sequence of rat Glutamate Metabotropic Receptor 5 (MGluR5), Grm5 (gene 24418) (P31424 whole entry, looked up): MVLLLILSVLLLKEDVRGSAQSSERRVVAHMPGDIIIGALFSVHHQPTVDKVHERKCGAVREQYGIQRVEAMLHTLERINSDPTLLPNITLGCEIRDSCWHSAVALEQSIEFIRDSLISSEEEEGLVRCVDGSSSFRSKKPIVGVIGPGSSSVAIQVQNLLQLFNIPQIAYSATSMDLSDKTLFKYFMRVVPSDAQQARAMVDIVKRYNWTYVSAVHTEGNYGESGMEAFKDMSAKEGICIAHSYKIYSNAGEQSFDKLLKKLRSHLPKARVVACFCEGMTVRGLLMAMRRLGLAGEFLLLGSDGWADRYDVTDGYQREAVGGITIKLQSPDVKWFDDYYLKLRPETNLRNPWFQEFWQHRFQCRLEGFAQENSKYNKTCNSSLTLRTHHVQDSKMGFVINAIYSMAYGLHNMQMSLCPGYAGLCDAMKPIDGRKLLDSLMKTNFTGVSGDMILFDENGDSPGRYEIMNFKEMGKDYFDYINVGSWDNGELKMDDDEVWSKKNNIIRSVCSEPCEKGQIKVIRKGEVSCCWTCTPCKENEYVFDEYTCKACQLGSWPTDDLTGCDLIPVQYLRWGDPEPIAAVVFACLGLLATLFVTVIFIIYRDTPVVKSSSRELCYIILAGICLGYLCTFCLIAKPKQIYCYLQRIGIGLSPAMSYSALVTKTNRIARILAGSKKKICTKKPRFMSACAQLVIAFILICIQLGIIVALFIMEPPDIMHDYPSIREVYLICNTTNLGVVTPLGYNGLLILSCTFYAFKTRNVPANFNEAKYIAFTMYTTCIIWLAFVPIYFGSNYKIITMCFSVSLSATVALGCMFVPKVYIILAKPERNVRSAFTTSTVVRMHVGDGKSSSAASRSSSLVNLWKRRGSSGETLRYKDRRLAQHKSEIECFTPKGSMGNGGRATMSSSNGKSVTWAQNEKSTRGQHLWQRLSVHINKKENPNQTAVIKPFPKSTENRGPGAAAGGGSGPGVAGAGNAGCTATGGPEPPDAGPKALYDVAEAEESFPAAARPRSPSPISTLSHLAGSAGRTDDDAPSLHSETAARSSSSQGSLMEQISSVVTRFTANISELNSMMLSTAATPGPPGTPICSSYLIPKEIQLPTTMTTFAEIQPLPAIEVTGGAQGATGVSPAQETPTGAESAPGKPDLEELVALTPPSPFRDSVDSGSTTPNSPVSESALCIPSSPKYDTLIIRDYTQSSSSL
# Sequence of rat Neurokinin-3 Receptor (NK3), Tacr3 (gene 24808) (P16177 whole entry, looked up): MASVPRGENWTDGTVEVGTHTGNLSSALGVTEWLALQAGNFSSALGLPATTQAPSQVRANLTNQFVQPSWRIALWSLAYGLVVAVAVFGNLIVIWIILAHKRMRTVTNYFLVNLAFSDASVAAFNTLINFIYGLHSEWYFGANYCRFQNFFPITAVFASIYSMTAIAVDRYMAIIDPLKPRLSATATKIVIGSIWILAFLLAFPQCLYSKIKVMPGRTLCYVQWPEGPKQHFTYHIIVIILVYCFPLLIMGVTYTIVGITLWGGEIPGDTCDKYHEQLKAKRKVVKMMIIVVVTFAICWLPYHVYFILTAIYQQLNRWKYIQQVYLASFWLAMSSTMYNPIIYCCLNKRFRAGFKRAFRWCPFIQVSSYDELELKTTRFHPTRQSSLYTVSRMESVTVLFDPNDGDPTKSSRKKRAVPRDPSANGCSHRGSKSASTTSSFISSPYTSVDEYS
# Sequence of rat Opioid Receptor, Non-selective Sodium (Na+) Binding, Oprm1 (gene 25601) (P33535 whole entry, looked up): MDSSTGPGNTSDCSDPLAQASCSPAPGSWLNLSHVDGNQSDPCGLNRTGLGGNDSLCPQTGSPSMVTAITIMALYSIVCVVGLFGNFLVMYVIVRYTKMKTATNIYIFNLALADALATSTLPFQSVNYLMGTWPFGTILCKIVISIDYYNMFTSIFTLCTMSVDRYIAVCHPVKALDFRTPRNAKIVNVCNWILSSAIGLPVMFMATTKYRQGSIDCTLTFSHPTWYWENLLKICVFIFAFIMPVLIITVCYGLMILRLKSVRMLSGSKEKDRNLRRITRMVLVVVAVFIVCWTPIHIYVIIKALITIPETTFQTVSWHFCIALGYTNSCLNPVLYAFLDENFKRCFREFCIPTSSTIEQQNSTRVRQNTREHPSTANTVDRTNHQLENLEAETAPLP
# Sequence of rat Opioid Receptor, Non-selective Binding, Oprm1 (gene 25601) (P33535 whole entry, looked up): as above
# Sequence of rat Somatostatin Receptor (SST), Sstr1 (gene 25033) (P28646 whole entry, looked up): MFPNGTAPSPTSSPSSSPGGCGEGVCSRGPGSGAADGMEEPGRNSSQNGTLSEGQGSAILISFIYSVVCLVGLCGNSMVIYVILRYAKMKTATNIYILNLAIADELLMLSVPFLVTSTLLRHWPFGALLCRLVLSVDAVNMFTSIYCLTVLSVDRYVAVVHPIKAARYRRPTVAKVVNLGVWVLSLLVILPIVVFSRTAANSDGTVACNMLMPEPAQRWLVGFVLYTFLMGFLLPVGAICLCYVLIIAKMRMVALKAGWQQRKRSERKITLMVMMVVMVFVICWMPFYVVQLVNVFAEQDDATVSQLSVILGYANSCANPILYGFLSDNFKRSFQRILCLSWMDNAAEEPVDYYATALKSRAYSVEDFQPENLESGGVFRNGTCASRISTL
# Sequence of Metabotropic glutamate receptor 1 (Rattus norvegicus) (P23385 whole entry, looked up): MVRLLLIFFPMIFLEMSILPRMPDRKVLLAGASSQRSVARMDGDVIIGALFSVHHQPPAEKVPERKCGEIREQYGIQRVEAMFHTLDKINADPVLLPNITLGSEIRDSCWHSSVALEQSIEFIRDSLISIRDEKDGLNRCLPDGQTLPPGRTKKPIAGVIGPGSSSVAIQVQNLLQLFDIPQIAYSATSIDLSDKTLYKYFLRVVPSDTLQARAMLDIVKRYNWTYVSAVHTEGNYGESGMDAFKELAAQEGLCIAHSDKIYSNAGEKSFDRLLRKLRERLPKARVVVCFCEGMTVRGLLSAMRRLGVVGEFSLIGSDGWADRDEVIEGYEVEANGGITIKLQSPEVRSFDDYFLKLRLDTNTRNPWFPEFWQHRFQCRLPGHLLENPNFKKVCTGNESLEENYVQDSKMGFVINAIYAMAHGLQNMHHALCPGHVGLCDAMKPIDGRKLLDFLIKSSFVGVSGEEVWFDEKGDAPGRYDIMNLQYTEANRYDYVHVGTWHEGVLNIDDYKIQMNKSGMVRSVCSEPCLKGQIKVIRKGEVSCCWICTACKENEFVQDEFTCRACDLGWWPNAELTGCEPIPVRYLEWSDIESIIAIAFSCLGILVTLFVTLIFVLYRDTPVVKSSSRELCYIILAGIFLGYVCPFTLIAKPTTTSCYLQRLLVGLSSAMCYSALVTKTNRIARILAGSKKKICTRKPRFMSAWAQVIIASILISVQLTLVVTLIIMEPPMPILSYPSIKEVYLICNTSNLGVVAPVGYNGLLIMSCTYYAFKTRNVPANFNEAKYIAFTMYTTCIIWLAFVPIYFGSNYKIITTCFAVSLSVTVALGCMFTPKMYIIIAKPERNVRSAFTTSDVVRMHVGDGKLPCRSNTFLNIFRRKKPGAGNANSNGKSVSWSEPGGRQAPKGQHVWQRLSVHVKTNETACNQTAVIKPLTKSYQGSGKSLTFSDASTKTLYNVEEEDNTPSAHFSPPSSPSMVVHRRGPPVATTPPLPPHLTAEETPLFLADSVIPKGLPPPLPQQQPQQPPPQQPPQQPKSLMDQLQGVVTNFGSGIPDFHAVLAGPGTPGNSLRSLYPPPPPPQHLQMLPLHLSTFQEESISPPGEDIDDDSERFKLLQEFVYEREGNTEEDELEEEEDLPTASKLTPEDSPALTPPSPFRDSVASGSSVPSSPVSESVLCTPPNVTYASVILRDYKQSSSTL
# Sequence of rat Neurokinin-1 Receptor (NK1), Tacr1 (gene 24807) (P14600 whole entry, looked up): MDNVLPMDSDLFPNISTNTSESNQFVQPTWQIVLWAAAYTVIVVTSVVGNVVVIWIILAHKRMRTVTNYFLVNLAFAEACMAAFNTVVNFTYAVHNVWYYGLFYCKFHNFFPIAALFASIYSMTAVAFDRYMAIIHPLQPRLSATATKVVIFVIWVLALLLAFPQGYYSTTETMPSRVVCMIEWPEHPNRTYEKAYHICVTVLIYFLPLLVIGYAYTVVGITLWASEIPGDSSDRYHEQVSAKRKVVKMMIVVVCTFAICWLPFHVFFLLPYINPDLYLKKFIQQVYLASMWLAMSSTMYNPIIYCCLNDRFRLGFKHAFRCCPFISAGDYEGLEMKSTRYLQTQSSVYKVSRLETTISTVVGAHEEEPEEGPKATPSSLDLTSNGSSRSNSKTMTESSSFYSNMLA
compound,measurement,setting,value
Clc1ccc(C(c2ccc(Cl)cc2)C(Cl)Cl)cc1,outcome,NCBI gene 24521,inactive
Cn1cc(-c2ccccc2)c(=O)c(-c2cccc(C(F)(F)F)c2)c1,outcome,[1],inactive
Cc1ccc([N+](=O)[O-])cc1,AC50,NCBI gene 24521,4.96 µM (active)
Clc1ccc(C(c2ccc(Cl)cc2)C(Cl)(Cl)Cl)cc1,outcome,[2],inactive
N#CC(Br)Br,outcome,[3],inactive
Cc1cc(N=Nc2ccccc2C)ccc1N,outcome,[4],inactive
O=C(Oc1ccc(Br)cc1)N1CCN2CCC1CC2,AC50,[5],0.851 µM (active)
same,outcome,Adra2b (gene 24174),inactive
same,AC50,[6],8.47 µM (active)
same,outcome,NCBI gene 24521,inactive
ClC1=C(Cl)C2(Cl)C3C(Cl)C=CC3C1(Cl)C2(Cl)Cl (centres undefined),outcome,[7],inactive
CC(C)(O)c1cnn2c(-c3ccc(F)c(-c4c(F)cccc4C#N)c3)cnc2n1,outcome,[8],inactive
CCCCCCCCOC(=O)c1ccc(C(=O)OCCCCCCCC)c(C(=O)OCCCCCCCC)c1,AC50,[9],0.326 µM (active)
CCCCCCCCn1sccc1=O,AC50,[5],10.6 µM (active)
same,AC50,[10],21.2 µM (active)
same,AC50,Adra2b (gene 24174),26 µM (active)
same,outcome,[3],inactive
same,AC50,[11],32.5 µM (active)
same,AC50,[12],18 µM (active)
CCCCC(CC)COC(=O)c1ccc(C(=O)OCC(CC)CCCC)c(C(=O)OCC(CC)CCCC)c1 (centres undefined),outcome,[13],inactive
CC(C)(C)OOC(=O)c1ccccc1,outcome,[5],inactive
same,outcome,[2],inactive
CCOc1cccc(C2(N3CCN(c4ccccc4)CC3)CCC(C)CC2)c1 (centres undefined),outcome,[7],inactive
CCC[CH2][Sn]([Cl])([CH2]CCC)[CH2]CCC,AC50,[14],3.87 µM (active)
same,AC50,[4],25 µM (active)
same,AC50,[15],2.98 µM (active)
same,AC50,[16],3.75 µM (active)
same,AC50,[5],15.2 µM (active)
same,AC50,[10],2.5 µM (active)
same,outcome,Adra2b (gene 24174),inactive
same,AC50,[1],25 µM (active)
same,AC50,[3],1.43 µM (active)
same,AC50,[11],8.92 µM (active)
same,outcome,[9],inactive
same,outcome,[7],inactive
same,AC50,[13],3.98 µM (active)
same,AC50,[12],11.6 µM (active)
CCN(CC)CCO,outcome,[1],inactive
C[N+](C)(C)CC1CO1 (centres undefined),outcome,[8],inactive
